Measurements reported in PubChem BioAssay AID1259312 (Keith Lab, Institute of Cancer Science, University of …, 2017).
The whole screen tested about 4,500 compounds, of which about 200 (4.4%) were called active. This excerpt belongs to a sample that is enriched for actives. A number with no mark means an inactive call.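 The calls were made as follows: active = cell survival measured by absorbance rises more than 2.5-fold over infected cells without compound; inactive = the rest.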

Assay: survival after telomere uncapping, modulators, primary screen, cell-based (AID 1259312);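 also: virus expresses mutant telomerase RNA that uncaps telomeres and kills cells; compound added 2 days after infection so exposure lasts 3 days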
Conditions: HCT116 + Ad-hTR-mut, MTT, 5 d; at 10 µM, hits give high values
Work on `CCc1ccc(C(C2C(=O)CC(C)(C)CC2=O)C2C(=O)CC(C)(C)CC2=O)s1` yielded a fold change of -2.62. `CS(=O)(=O)Nc1ccc(F)cc1F` showed a fold change of -1.21. For `CCCN1CC=C2C(C#N)=C(N)C(C#N)(C#N)[C@H](c3ccsc3)[C@H]2C1`, the fold change was 2.9 (active). With `COc1ccc2c(c1)-c1c(ssc1=S)C(C)(C)N2` the fold change was 3.31 (active). In the case of `O=C1NC(=S)N/C1=C/c1c(F)cccc1Cl`, the fold change is reported as 1.33. In the case of `N#CC1=C(N)OC2=C(C(=O)CCC2)C1c1cc(F)ccc1F` (stereo unspecified), the fold change is reported as 2.83 (active). With `Nc1nonc1-c1ccccc1` the fold change was -1.8. `CCSCCOC(=O)C1=C(C)NC2=C(C(=O)CCC2)C1c1ccsc1` (stereo unspecified) showed a fold change of -1.16. `COC(=O)c1nonc1N` gave a fold change of -1.05. In the case of `O=S(=O)(c1ccccc1)N1CCN(C(c2ccccc2)c2ccccc2)CC1`, the fold change is reported as 3.51 (active). Molecule `N#CCS/C(SCC(=O)c1ccc(Br)cc1)=C(/C#N)C(=O)c1ccc(Br)cc1` has a fold change of 1.41. Work on `c1ccc(-c2nc(Sc3nc(-c4ccccc4)nc4ccccc34)c3ccccc3n2)cc1` yielded a fold change of -1.53. With `COc1ccc(C2C=COc3n[nH]c(-c4ccccc4)c32)cc1OC` (stereo unspecified) the fold change was 2.04. With `S=c1[nH]nc(COc2cccc3ccccc23)n1-c1ccccc1` the fold change was 3 (active). With `O=S(=O)(Nc1ccc2c(c1)OCO2)c1ccc(Cl)cc1` the fold change was -1.43. In the case of `CCCc1nnc(NC(=O)c2ccoc2C)s1`, the fold change is reported as -1.3. For `C(=Nc1ccc2[nH]ncc2c1)c1ccc2c(c1)OCO2`, the fold change was -2.04. Molecule `OC(c1ccccc1)c1nc2ccccc2[nH]1` (stereo unspecified) has a fold change of -1.08. Work on `N#CC(C(N)=S)=P(c1ccccc1)(c1ccccc1)c1ccccc1` yielded a fold change of -1.25. Molecule `O=[N+]([O-])c1ccc(N2CCN(S(=O)(=O)c3ccc4ccccc4c3)CC2)cc1` has a fold change of -1.1. For `OCC1(O)OC[C@H](O)[C@@H](O)[C@@H]1O` (stereo partly specified), the fold change was 2.95 (active). In the case of `O=[N+]([O-])c1ccc(NCCc2cccs2)nc1`, the fold change is reported as 2.58 (active). For `N#CC1=C(N)n2c(s/c(=C\c3ccc(O)cc3)c2=O)=C(C#N)C1c1ccc(O)cc1` (stereo unspecified), the fold change was -3. For `Cc1[nH]nc2c1C(c1ccncc1)C(C#N)=C(N)O2` (stereo unspecified), the fold change was 2.49. In the case of `O=S1(=O)CCC(SCc2nnc(-c3ccccc3)o2)C1` (stereo unspecified), the fold change is reported as -1.78. Work on `Cc1ccc(C2C3=C(CC(C)(C)CC3=O)OC3=C2C(=O)CC(C)(C)C3)s1` yielded a fold change of -5.64. With `COCCNS(=O)(=O)c1cc(Cl)ccc1Cl` the fold change was 2.95 (active). In the case of `CC1(C)C=Cc2c(c3ccccc3[nH]c2=O)O1`, the fold change is reported as -1.4. `O=C1C2C3CC(C(Br)C3Br)C2C(=O)N1c1ccc(Br)cc1` (stereo unspecified) gave a fold change of 1.06. For `C[C@H](CCC(=O)O)[C@H]1CC[C@H]2[C@@H]3[C@H](O)C[C@@H]4C[C@H](O)CC[C@]4(C)[C@H]3C[C@H](O)[C@]12C`, the fold change was -1.01. In the case of `O=C(CN1CCOCC1)Nc1nccs1`, the fold change is reported as 3.2 (active). With `O=C1c2ccccc2NC2(C(=O)Nc3ccccc32)N1c1ccc2c(c1)oc1ccccc12` (stereo unspecified) the fold change was 1.13. `CCCc1cc(=O)oc2cc(O)cc(O)c12` showed a fold change of 1.04. For `Cc1cccn2c(=O)c(C=O)c(Nc3cccc(Cl)c3)nc12`, the fold change was -1.44. For `O=c1[nH]c(O)c(C=Nc2cc(Cl)ccc2O)c(=O)[nH]1`, the fold change was “inactive”. Work on `CSc1nc(SCC(=O)c2ccc3c(c2)OCO3)nc(N)c1C#N` yielded a fold change of 1.54. `CC(=O)OC[C@H]1O[C@@H](n2ncc(=O)[nH]c2=O)[C@H](OC(C)=O)[C@@H]1OC(C)=O` showed a fold change of -1.81. `Cc1cc(C)c(O)c(C(CC(C)C)c2cc(C)cc(C)c2O)c1` gave a fold change of -4.02. Molecule `O=C(Nc1ccccc1)Nc1ccc2c(c1)OCCO2` has a fold change of -1.3. `O=C1N=C(N2CCCC2)S/C1=C\c1ccc(Cl)cc1` showed a fold change of -1.52. In the case of `CC(=O)C(C(C)=O)=C1OC(=O)c2ccccc21`, the fold change is reported as 1.3. With `COC(=O)Nc1ncc(CN2CCOCC2)s1` the fold change was -2.39. `O=S(=O)(Nc1ccc(Br)cc1)c1ccc(Cl)cc1` showed a fold change of 1.91. `CCc1cc(C=C(Cl)Cl)oc(=O)c1C` showed a fold change of -1.84. With `O=c1[nH]c2ccc(N=Cc3ccc4c(c3)OCO4)cc2[nH]1` the fold change was 2.71 (active). With `Clc1ccc(N=Cc2ccccc2Cl)nc1` the fold change was 1.71. For `N#CC1=C(N)C(C#N)(C#N)C(c2ccc(Cl)cc2Cl)C2CCCC=C12` (stereo unspecified), the fold change was -4.43. Work on `N#CCC(c1ccccc1)C(C#N)c1ccc(Br)cc1` (stereo unspecified) yielded a fold change of -1.3. In the case of `N#CC1=C(N)N(Cc2ccccc2)C2=C(COC/C2=C/c2cccnc2)C1c1cccnc1` (stereo unspecified), the fold change is reported as 2.64 (active). Work on `N#CC1=C(N)OC2=C(C(=O)CCC2)C1c1ccc(Br)s1` (stereo unspecified) yielded a fold change of -1.06. Work on `COCc1[nH]nc2c1C1(CCN(C)CC1)C(C#N)=C(N)O2` yielded a fold change of -1.21. For `O=c1ccc2ccccc2[nH]1`, the fold change was -1.85. Molecule `Cc1cc(C)c(CCl)c(C)c1/C=N/O` has a fold change of 1.02. `O=C(Cn1c(C(F)(F)F)nc2ccccc21)NC1CCCCC1` gave a fold change of -1.95. With `O=C1CC(c2cc3c(cc2Br)OCO3)c2ccc3ccccc3c2N1` (stereo unspecified) the fold change was 1.01. Molecule `Brc1ccc(-c2csc(Nc3ccccc3)n2)cc1` has a fold change of -1.95. Work on `O=S(=O)(c1ccc2c(c1)OCCO2)N1CCCCC1` yielded a fold change of -1.44. In the case of `Nc1cc(Cl)ccc1N1CCOCC1`, the fold change is reported as 1.23. With `Cc1[nH]c2ccccc2c1C(=O)C(=O)NC(C)(C)C` the fold change was -1.22. For `S=c1n(CN2CCOCC2)nnn1C1CCCCC1`, the fold change was 1.01. In the case of `Nc1ncnc2nc(SCCOc3ccccc3F)[nH]c12`, the fold change is reported as -1.17. Molecule `Cc1[nH]nc2c1C1(CCOCC1)C(C#N)=C(N)O2` has a fold change of -1.27. With `Cc1sc(NC(=O)Cn2cnc([N+](=O)[O-])n2)c(C(N)=O)c1C` the fold change was 1.35. Molecule `S=C(Nc1ccccc1)N1CCCCC1` has a fold change of -1.66. `Nc1nc(SCC(=O)Nc2ccc(Br)cc2)sc1C(=O)Nc1nccs1` gave a fold change of -1.48. With `Cc1ccc(-c2noc(COc3ccc4c(c3)OCO4)n2)cc1` the fold change was 1.5. In the case of `O=S(=O)(Nc1ccc(Cl)cc1)c1ccc(NS(=O)(=O)c2ccc3c(c2)OCCO3)cc1`, the fold change is reported as -1.18. In the case of `CC1=C(C(=O)OCC2CCCO2)C(c2ccc(C)o2)C2=C(CC(C)(C)CC2=O)N1` (stereo unspecified), the fold change is reported as 2.87 (active). For `Cc1cc(C)cc(OCC(=O)N=Nc2c(O)[nH]c3ccccc23)c1`, the fold change was “inactive”. In the case of `O=[N+]([O-])c1ccc(NS(=O)(=O)c2ccccc2)c([N+](=O)[O-])c1`, the fold change is reported as 3.49 (active). For `O=[N+]([O-])c1ccccc1S(=O)(=O)n1cnc2ccccc21`, the fold change was 3.82 (active). For `N#CC(C#N)C(c1ccsc1)c1c(-c2ccccc2)[nH][nH]c1=O` (stereo unspecified), the fold change was 3.37 (active). `N#C/C(=C\c1ccc2c(c1)OCO2)c1ccccn1` gave a fold change of -2.23. In the case of `COc1ccc(C=Nc2nonc2N)cc1`, the fold change is reported as -2.59. In the case of `N#Cc1c(N)nc2c(c1-c1cccc(Br)c1)CCCCCC2`, the fold change is reported as -1.03. With `N#Cc1cnn2cc(-c3[nH]ncc3[N+](=O)[O-])cnc12` the fold change was 3.75 (active). With `CN(C)CCNc1ccc(Cl)cc1[N+](=O)[O-]` the fold change was 1.53. Work on `O=C1CCCC2=C1C(c1ccco1)C1=C(N2)c2ccccc2C1=O` (stereo unspecified) yielded a fold change of -5.38. Work on `CCCSc1nnc(-c2ccc(Cl)cc2Cl)o1` yielded a fold change of 2.03. For `COc1ccc2[nH]c(=O)c(=O)[nH]c2c1`, the fold change was 1.16. In the case of `O=C(c1cccs1)[C@H]1CCCC[C@H]1C(=O)O`, the fold change is reported as 1.2. Work on `Clc1[nH]nc2ccccc12` yielded a fold change of 1.09. In the case of `Cc1ccc2c(c1)-c1c(ssc1=S)C(C)(C)N2`, the fold change is reported as 2.39. `CC(Nc1cc(Cl)ccc1[N+](=O)[O-])C12CC3CC(CC(C3)C1)C2` (stereo unspecified) gave a fold change of -1.01. In the case of `CC(C(=O)Nn1cnnc1)N1C(=O)c2ccccc2C1=O` (stereo unspecified), the fold change is reported as -8.91. For `CN1C(=O)/C(=C2\SC(=S)N(CCS(=O)(=O)O)C2=O)c2ccccc21`, the fold change was 4.3 (active). Work on `N#CC1=C(N)Oc2[nH]c(=O)[nH]c(=O)c2C1c1cccnc1` (stereo unspecified) yielded a fold change of 1.23. With `NC1CCCc2c1[nH]c1ccc(Br)cc21` (stereo unspecified) the fold change was -11. In the case of `c1csc(-c2nc3sc(-c4cccs4)nc3s2)c1`, the fold change is reported as -2.65. For `c1ccc(-c2ccc3ccccc3n2)nc1`, the fold change was -1.13. For `N#Cc1sc2nc(-c3cccs3)ccc2c1N`, the fold change was 5 (active). In the case of `COc1cc(C2C(C(=O)OC3CCCCC3)=C(C)NC3=C2C(=O)CC(C)(C)C3)cc(OC)c1OC` (stereo unspecified), the fold change is reported as -1.82. `COCCCN1C(=O)/C(=C/c2cccs2)SC1=S` showed a fold change of -1.09. In the case of `NNC(=S)Nc1ccccc1`, the fold change is reported as 2.03. In the case of `CC(=O)C(C(C)=O)C(C(C)=O)C(C)=O`, the fold change is reported as 3.14 (active). Molecule `CN1C(=O)C(=O)c2cc(Br)ccc21` has a fold change of -1.19. For `N#CC(C#N)=Cc1ccc(-c2cccc(C(F)(F)F)c2)o1`, the fold change was 2.62 (active). With `N=C(N)SCc1ccc(Cl)cc1` the fold change was 2.73 (active). `O=[N+]([O-])c1ccc(Sc2nnnn2-c2ccccc2)c2cccnc12` gave a fold change of -73.2. For `O=c1[nH]c(=O)n(-c2ccccc2)c(O)c1/C=C1\C=Nc2ccccc21`, the fold change was “inactive”. For `O=C(O)/C=C/C(=O)NC1CCCCC1`, the fold change was 3.98 (active). `CC(C)(C)[Si](C)(C)N1C(=O)C[C@H]1C(=O)O` showed a fold change of 1.19. In the case of `Nc1nonc1C(=O)O`, the fold change is reported as -1.12. `O=C(c1n[nH]c(=O)c2ccccc12)N1CCN(c2ccccn2)CC1` gave a fold change of -1.05. Work on `CN(C)c1ccc(/C=C2\C(=O)ON=C2c2cccc(I)c2)cc1` yielded a fold change of -1.18. For `CC(C)c1ccc(C2[C@H]3CN(C)CC=C3C(C#N)=C(N)C2(C#N)C#N)cc1` (stereo partly specified), the fold change was 2.14. In the case of `CC(C)=NNc1nccc2ccccc12`, the fold change is reported as -1.17. For `O=[N+]([O-])c1ccc(NCCCn2cnc3ccccc32)nc1`, the fold change was 1.16. For `O=[N+]([O-])c1cccc(S(=O)(=O)N2CCCC2)c1`, the fold change was 3.3 (active). In the case of `N#Cc1cnn2cc([N+](=O)[O-])cnc12`, the fold change is reported as -1.15. With `O=[N+]([O-])c1ccc(O)c(N=Cc2cc(Br)cc([N+](=O)[O-])c2O)c1` the fold change was “inactive”.
